A short description of this assay: antivirals against arbovirus infection, primary screen, cell-based, full library, 10K replicate subset (AID 1251).
Where [1] appears, read: arbovirus infection cell-based antiviral screen, at 10 µM, stronger effect = higher value.
Setting [2] is: arbovirus infection cell-based antiviral screen; at 10 µM; stronger effect = higher value.
Where [3] appears, read: arbovirus infection cell-based antiviral screen; measured here: 10K subset replicate screen; at 10 µM; stronger effect = higher value.

What is called inhibition is the change of the read-out against control, counted positive when it falls.

Out of some 200,000 compounds screened, about 720 (0.36%) were called active. The sample holds actives, similar compounds and a random draw of the others, so the mix is not that of the screen. Cut-off read from the data, not from the text of the source: active = inhibition above about 30%; inactive = the rest, inconclusive results apart.

Turning to `O=C(O)c1ccc2c(c1)C(=O)N(NC(=O)c1ccc(O)cc1)C2=O`, the inhibition under setting [1] was -2.03% (inactive).

For the compound `CCC(=O)N1CCN=C1SCc1ccc(F)cc1`, the inhibition under setting [1] was -3.24% (inactive).

With `O=C(c1ccco1)N1CCN=C1SCc1cccc(Cl)c1`, the inhibition runs as follows: under setting [2], 5.96% (inactive); under setting [3], 0.055%.

As for `O=C(C1CC1)N1CCN=C1SCc1ccc(Cl)cc1`, the inhibition under setting [1] was 55.7% (active).

Regarding `C/C(=N\NC(=O)CCn1nc(C)cc1C)C(C)(C)C`, the inhibition under setting [1] is -5.42% (inactive).

`CCCN(C(=O)CSc1nnnn1C)c1c(N)n(Cc2ccccc2)c(=O)[nH]c1=O`: the inhibition under setting [1] was 21.9% (inactive).

Consider `COc1ccc(C2C=C(c3ccc(Br)cc3)Nc3nc(NS(C)(=O)=O)nn32)cc1` (stereo not given), for which the inhibition under setting [1] is 61.9% (active).

`COc1ccc(C2=CC(c3cccc(OC)c3)n3nnnc3N2)cc1` (stereo not given): the inhibition under setting [1] was 11.1% (inactive).

On to `Brc1ccc(C2=CC(c3ccco3)n3ncnc3N2)cc1` (stereo not given), for which the inhibition under setting [1] is 12.4% (inactive).

With `CC1(C)CC(=O)CC2(C1)NCC(c1ccccc1Cl)c1c2[nH]c2ccccc12` (stereo not given), the inhibition under setting [1] was -27.8% (inactive).

As for `COc1cccc(NC(=O)Nc2nnc(N3CCCCC3C)s2)c1` (stereo not given), the inhibition under setting [2] is 37.5% (active) and the inhibition under setting [3] turned out to be 24.8%.

In the case of `COc1cccc(Nc2nnc(SCC(=O)N3CC(C)OC(C)C3)s2)c1` (stereo not given), the inhibition under setting [1] was 2.66% (inactive).

In the case of `CCOC(=O)c1csc(NC(=O)Nc2cccc(OC)c2)n1`, the inhibition under setting [1] was 6.16% (inactive).

As to `NC(N)=Nc1nc2ccc(Br)cc2c(=O)[nH]1`, under setting [1], the inhibition is -2.82% (inactive).

Regarding `CCOc1ccc(C(=O)Nc2cccc(SC)c2)cc1`, the inhibition under setting [1] is 4.43% (inactive).

With `Cc1ccc(C2=C/C(=C\c3cccnc3)C(=O)O2)cc1`, the inhibition under setting [1] is -1.53% (inactive).

For `O=C(Nc1ccc2c(c1)CCC2)c1cccc(S(=O)(=O)Nc2ccccc2Cl)c1`, under setting [1], the inhibition was -3.02% (inactive).

In the case of `C=CCn1c(SCC(=O)NCc2ccccc2)nnc1-c1cc(Br)ccc1O`, the inhibition under setting [1] is 8.76% (inactive).

Take `C=CCn1c(SCC(=O)Nc2nc3ccccc3s2)nnc1-c1ccccc1O`: the inhibition under setting [1] is 47.3% (active).

Turning to `Cn1nnnc1SCC(=O)Nc1nc2ccccc2s1`, under setting [1], the inhibition was 0.23% (inactive).

With `CCOc1cc(/C=C(/C#N)c2ccc(Cl)cc2)cc(Cl)c1OCC(=O)O`, the inhibition under setting [1] was 51.7% (active).

Consider `CCOc1c(Cl)cc(/C=N/O)cc1OC`, for which, under setting [1], the inhibition was 11% (inactive).

As for `CCOC(=O)CN/C=C(\C#N)c1ccc(F)cc1`, under setting [1], the inhibition was -0.71% (inactive).

For the compound `O=c1oc(/C=C/c2ccccc2)nc2ccccc12`, the inhibition under setting [1] is 44.9% (active).

As to `CCn1c(/C=C/c2ccc([N+](=O)[O-])o2)nc2ccccc2c1=O`, the inhibition under setting [1] was -31.9% (inactive).

In the case of `S=c1[nH]nc(/C=C/c2ccccc2)o1`, the inhibition under setting [1] is -0.67% (inactive).

In the case of `CC(C)(C)NC(=O)c1cccc(NC(=O)Cc2ccc(Br)cc2)c1`, under setting [1], the inhibition is 17.2% (inactive).

Regarding `Cc1ccccc1NC(=S)N(CCCN1CCOCC1)Cc1cccs1`, under setting [1], the inhibition is 7.45% (inactive).

For `CCCc1cc(=O)[nH]c(SCc2ccc(C#N)cc2)n1`, the inhibition under setting [1] is 42% (active).

Consider `CCCc1cc(=O)[nH]c(SCc2cc(=O)oc3c(C)c(C)ccc23)n1`, for which the inhibition under setting [1] was 5.14% (inactive).

On to `CCCc1cc(=O)[nH]c(SCC(=O)OCc2ccccc2)n1`, for which the inhibition under setting [1] is 0.37% (inactive).

For the compound `CN1CCN(S(=O)(=O)c2cccc(C(=O)O)c2)CC1`, the inhibition under setting [1] is -0.22% (inactive).

Regarding `CC(=O)n1cc([C@@H]2C=C(C(=O)N3CCN(Cc4ccc5c(c4)OCO5)CC3)O[C@H](OCc3ccc(CO)cc3)C2)c2ccccc21`, the inhibition under setting [1] was -8.36% (inactive).

As for `COc1ccc(C)cc1NC(=O)c1ccc(-c2ccc(C(C)=O)cc2)o1`, under setting [1], the inhibition was -5.64% (inactive).

Take `Cc1cccc(NC(=O)CSc2nnc(NC(=O)CN3CCOCC3)s2)c1`: the inhibition under setting [1] is 4.51% (inactive).

Regarding `Cc1cccc(CSc2nnc(NC(=O)CSc3nnc(C)s3)s2)c1`, under setting [1], the inhibition is 31.4% (active).

Take `Cc1nnc(SCC(=O)NCc2ccccc2)s1`: the inhibition under setting [2] is -3.33% (inactive) and the inhibition under setting [3] came out at 3.33%.

For the compound `CCOC(=O)c1ccccc1N1C(=O)C2Sc3[nH]c(=O)sc3C(/C=C/c3ccccc3)C2C1=O` (stereo not given), under setting [1], the inhibition is -0.3% (inactive).

For `Cc1cc(C)c2nc(SCC(=O)N(C)C3CCS(=O)(=O)C3)cc(C)c2c1` (stereo not given), the inhibition under setting [1] was -6.1% (inactive).

Take `CC(=O)NC(NC(=S)Nc1c(C)n(C)n(-c2ccccc2)c1=O)C(Cl)(Cl)Cl` (stereo not given): under setting [1], the inhibition is 7.15% (inactive).

As to `COc1cc(NC(=O)COc2ccccc2Cl)ccc1NC(=O)C(C)C`, the inhibition under setting [1] is -3.4% (inactive).

Turning to `CCCn1c(N)c(C(=O)CSc2nc3ccccc3c(=O)n2-c2ccc(OC)cc2)c(=O)[nH]c1=O`, the inhibition under setting [1] was 30.7% (active).

In the case of `CNCC(O)CN1CCN(c2ccccc2OC)CC1` (stereo not given), the inhibition under setting [1] was 3.01% (inactive).

For the compound `CCOc1cc(CNCc2ccccn2)ccc1OCC(=O)NC(C)(C)C`, the inhibition under setting [1] was -2.89% (inactive).

For the compound `CCSc1nnc(NC(=O)Cc2ccccc2OC)s1`, the inhibition under setting [1] was 3.03% (inactive).

Consider `Cc1c(Cl)cccc1NC(=S)NCc1ccc2c(c1)OCO2`, for which the inhibition under setting [1] was -9.04% (inactive).

Turning to `CC(=O)c1sc(NC(=O)c2ccc(C)cc2)nc1C`, the inhibition under setting [1] was -4.42% (inactive).

For `O=C(O)/C=C/c1cn(Cc2ccccc2)nc1-c1cccs1`, the inhibition under setting [1] was 9.79% (inactive).

For `CCCCCC(=O)NC(=S)NNC(=O)c1ccc([N+](=O)[O-])cc1`, under setting [1], the inhibition was -18% (inactive).

`COc1ccccc1N1CCN(C(=O)c2ccc(Cl)c(S(=O)(=O)N3CCCC3)c2)CC1`: the inhibition under setting [1] is 4.9% (inactive).

Turning to `CSc1ccccc1NC(=O)CN(C)CC(=O)Nc1ccc(Cl)cc1[N+](=O)[O-]`, the inhibition under setting [1] was 9.71% (inactive).

For the compound `CCCn1c(N)c(C(=O)CSc2nnc(-c3cccnc3)n2-c2ccc(C)cc2C)c(=O)[nH]c1=O`, the inhibition under setting [1] is 6.05% (inactive).

As to `C=CCn1nc(-c2ccccc2)c2c(C)onc2c1=O`, under setting [1], the inhibition was 4.65% (inactive).

As for `O=C(CN1CCN(S(=O)(=O)/C=C/c2ccccc2)CC1)Nc1ccc(N2CCOCC2)cc1`, the inhibition under setting [1] was -11% (inactive).

On to `O=C(COc1ccccc1Cl)Nc1ccc(C(=O)c2ccc(C(=O)O)cc2)cc1`, for which the inhibition under setting [1] is 1.44% (inactive).

Take `Cc1nc(Nc2ccc3c(c2)OCCO3)c2nnn(Cc3ccccc3Cl)c2n1`: under setting [1], the inhibition was 51.5% (active).

`CCOC(=O)c1sc(=S)n2c1[nH]c(=O)c1ccc(C(=O)OC)cc12`: the inhibition under setting [1] was 32.4% (active).

Turning to `O=C(c1ccc2ccccc2n1)N1CCN(c2ccccc2Cl)CC1`, the inhibition under setting [1] was 36% (active).

Regarding `NC(=O)CC[C@@H]1NC(=O)[C@@H]2CCCN2C(=O)c2cc([N+](=O)[O-])cc(F)c2NCCC[C@@H](C(N)=O)NC1=O`, the inhibition under setting [1] is 8.77% (inactive).

For `CC(=O)Nc1ccc(NC(=O)COc2ccccc2C(=O)Nc2cccc(Cl)c2Cl)cc1`, under setting [1], the inhibition is 33.1% (active).

As for `COc1cc(NS(=O)(=O)c2ccc(NC(=O)c3ccc(S(=O)(=O)N4CCCCC4)cc3)cc2)ncn1`, under setting [1], the inhibition was -0.14% (inactive).

Turning to `CCCc1nc(NCc2ccc3c(c2)OCO3)c2nnn(Cc3ccccc3Cl)c2n1`, the inhibition under setting [1] is -16.2% (inactive).

Consider `COc1ccccc1N1CCN(C(=O)c2cc(-c3ccc(Cl)c(Cl)c3)on2)CC1`, for which, under setting [1], the inhibition was 2.74% (inactive).

Consider `CCOC(=O)Cn1c(N)c(C(=O)OC)sc1=S`, for which, under setting [1], the inhibition was 0.02% (inactive).

For the compound `CN(CC(=O)Nc1ccc(S(=O)(=O)N2CCCC2)cc1)Cc1ccc(Cl)c(Cl)c1`, the inhibition under setting [1] is -4.82% (inactive).

In the case of `C/C(CCc1ccccc1)=N\NC(=O)c1ccc(CN2CCOCC2)cc1`, under setting [1], the inhibition is -3.19% (inactive).

With `COc1ccc2cc(CCl)c(Cl)nc2c1`, under setting [1], the inhibition was -7.11% (inactive).

Consider `O=C(COC(=O)C12CC3CC(CC(O)(C3)C1)C2)NC12CC3CC(CC(C3)C1)C2`, for which the inhibition under setting [1] was 5.43% (inactive).

Take `O=C(CNCc1ccc(F)cc1)Nc1ccccc1-c1ccccc1`: under setting [1], the inhibition was -16.4% (inactive).

As for `Cc1cc(C)c(NC(=O)c2oc3ccccc3c2COc2ccccc2)c(C)c1`, the inhibition under setting [1] is 32.5% (active).

Consider `Cc1ccc(N2CCN(C3=NC(=O)/C(=C\c4cccs4)S3)CC2)cc1`, for which the inhibition under setting [1] was 6.43% (inactive).

With `Cc1cc(C(=O)NNC(=O)CCC2CCCCC2)c(C)o1`, the inhibition under setting [1] was -2.2% (inactive).

Regarding `COCC(C)NCc1cc(Br)ccc1OC` (stereo not given), the inhibition under setting [1] was 5.99% (inactive).

With `Cc1cc(=O)[nH]c(SCC(N)=O)c1C#N`, the inhibition under setting [1] was 4.32% (inactive).

As to `COc1cccc(CNn2cn[nH]c2=S)c1OCc1ccccc1`, the inhibition under setting [1] was -1.17% (inactive).

On to `CCNC(=S)N1CCN(c2ncccn2)CC1`, for which the inhibition under setting [1] was -0.7% (inactive).

`CCn1c(COc2c(C)cccc2C)nnc1SCc1nc2ccccc2c(=O)[nH]1`: under setting [1], the inhibition is 0.34% (inactive).

Turning to `CCOC(=O)C1=C(C)NC(=S)NC1c1cccs1` (stereo not given), the inhibition under setting [1] is -5% (inactive).

On to `Cc1ccc(Cl)c(NC(=O)CN2CCN(C=O)CC2)c1`, for which, under setting [1], the inhibition is 5.23% (inactive).

With `CCOc1ccc(Br)cc1S(=O)(=O)Nc1cccc(S(=O)(=O)N(CC)CC)c1`, the inhibition under setting [1] was 2.51% (inactive).

For the compound `O=c1nc(N/N=C/c2ccco2)cn[nH]1`, under setting [1], the inhibition is -4.7% (inactive).

Regarding `Cc1ccc2nsnc2c1S(=O)(=O)N1CCCC1C(=O)O` (stereo not given), the inhibition under setting [1] was 1.07% (inactive).

With `CC(=O)c1cc(C#N)c(SCC(=O)C(C)(C)C)nc1C`, the inhibition under setting [1] was -12.4% (inactive).

As to `COCCn1c(C)cc(C(=O)CSc2nc3ccccc3c(=O)n2C(C)COC)c1C` (stereo not given), under setting [1], the inhibition was 8.78% (inactive).

With `O=C(Nc1ccn(Cc2ccccc2)n1)c1cccc(F)c1`, the inhibition under setting [1] was -18.6% (inactive).

Regarding `Cc1ccc(N(CCC(=O)O)S(=O)(=O)c2cccc(C(F)(F)F)c2)cc1`, the inhibition under setting [1] was 5.45% (inactive).

As for `CN(C)NC(=O)C(NC(=O)c1ccc(N)cc1)C12CC3CC(CC(C3)C1)C2` (stereo not given), the inhibition under setting [1] is 5.7% (inactive).

As for `Cc1ccc(-c2cc(C(F)(F)F)n3ncc(C(=O)N4CCCCC4c4cccnc4)c3n2)cc1` (stereo not given), the inhibition under setting [1] is -9.25% (inactive).

Regarding `O=C(C1=C[C@H](C2CC2)C[C@H](OCc2ccc(CO)cc2)O1)N1CCN(Cc2ccccc2)CC1`, the inhibition under setting [1] is 4.26% (inactive).

As to `Cc1nc(Nc2ccc(S(=O)(=O)N3CCCC3)cc2)c2nnn(Cc3ccccc3)c2n1`, the inhibition under setting [1] is -12.5% (inactive).

On to `CCOC(=O)c1sc(=S)n(-c2cccc(OC)c2)c1N`, for which the inhibition under setting [1] is 0.93% (inactive).

For `COc1ccccc1N1CCN(CCCCOc2ccc(F)cc2)CC1`, the inhibition under setting [1] is 13.4% (inactive).

As for `COCc1c(C(=O)OCc2c(C)noc2C)oc2ccccc12`, the inhibition under setting [1] is 3.37% (inactive).

As to `O=C(Nc1ccn(Cc2ccc(F)cc2)n1)c1ccncc1`, under setting [1], the inhibition was 3.28% (inactive).

For the compound `CCOc1ncccc1C(=O)N(C)CC(=O)Nc1ccc(F)cc1`, the inhibition under setting [1] is -2.52% (inactive).

Regarding `O=c1[nH]c(CN2CCOCC2)nc2scc(-c3ccccc3)c12`, the inhibition under setting [1] was 5.07% (inactive).

Regarding `O=C(c1ccncc1)N1CCN(c2ccc3ccccc3n2)CC1`, the inhibition under setting [1] is 5.37% (inactive).

Values taken from PubChem BioAssay AID1251 (SRMLSC, 2008).
